In the supplement of paper PMC10037445:
± gives the standard deviation of the averaged measurements. Whole data set: some 2,900 compounds, median “NF-kB SEAP reporter activity, fold change vs agonist alone” near 0.99, cut for the highest 2% near 2.6. This excerpt belongs to a sample that is enriched for the highest values.

Tests used:
RAW-Dual [1] = assay: NF-kB SEAP reporter activity, fold change vs agonist alone; higher = enhanced NF-kB activity; settings: library stock concentration (final ~1000-fold dilution): 10 mM, cytotoxicity flag (confluency mask): not cytotoxic
How it was run: (§1)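 RAW-Dual macrophages were seeded in DMEM at 50,000 cells/well in 384-well plates, given 50 nL of library stock by pin tool, and given a PRR agonist 1 h later. Plates were held at 37 °C, 5% CO2 for 20 hours, after which supernatant was read for IRF by QuantiLuc luminescence and for NF-κB by QuantiBlue absorbance at 620 nm. Reporter activity is expressed as fold change over wells that received agonist alone. A well was called cytotoxic when IncuCyte confluency fell below 70% of agonist controls in both mask sets.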

RAW-Dual [2] = assay: NF-kB SEAP reporter activity, fold change vs agonist alone; cytotoxicity flag (confluency mask): not cytotoxic; higher = enhanced NF-kB activity
How it was run: as §1

[3] = agonist: ODN 1826 (TLR9) 0.5 ug/mL
[4] = agonist: Pam2CSK4 (TLR2/6) 0.1 ug/mL
[5] = agonist: Pam3CSK4 (TLR2/1) 0.1 ug/mL

Compound	NF-kB SEAP reporter activity (RAW-Dual [1]; agonist: Imiquimod (TLR7) […])	NF-kB SEAP reporter activity (RAW-Dual [1]; agonist: MPLA (TLR4) […])	NF-kB SEAP reporter activity (RAW-Dual [2]; agonist: LPS (TLR4) 0.1 ug/mL)	NF-kB SEAP reporter activity (RAW-Dual [2]; [3])	NF-kB SEAP reporter activity (RAW-Dual [2]; [4])	NF-kB SEAP reporter activity (RAW-Dual [2]; [5])
Cc1cccc(C)c1OCC(=O)NC(Cc1ccccc1)C(O)CC(Cc1ccccc1)NC(=O)C(C(C)C)N1CCCNC1=O (stereo not drawn)	1.63	2.06	–	–	–	–
Cc1cccc(C)c1OCC(=O)NC(Cc1ccccc1)C(O)CC(Cc1ccccc1)NC(=O)C(C(C)C)N1CCCNC1=O (stereo not drawn) (library stock concentration (final ~1000-fold dilution): 10 mM)	–	–	1.37	2.09	0.396	1.03
Cc1ccc(S(=O)(=O)O)cc1.NC(=O)c1cccc2cn(-c3ccc(C4CCCNC4)cc3)nc12 (stereo not drawn)	0.663	1.04	–	–	–	–
Cc1ccc(S(=O)(=O)O)cc1.NC(=O)c1cccc2cn(-c3ccc(C4CCCNC4)cc3)nc12 (stereo not drawn) (library stock concentration (final ~1000-fold dilution): 10 mM)	–	–	1.04	0.181	1.41	1.1
Cc1nc2ccc(CN(C)c3ccc(C(=O)NC(CCC(=O)O)C(=O)O)s3)cc2c(=O)[nH]1 (stereo not drawn)	1.78	1.45	–	–	–	–
Cc1nc2ccc(CN(C)c3ccc(C(=O)NC(CCC(=O)O)C(=O)O)s3)cc2c(=O)[nH]1 (stereo not drawn) (library stock concentration (final ~1000-fold dilution): 10 mM)	–	–	1.56	1.93	1.31	1.7
CNc1ccc([N+](=O)[O-])cc1-n1cnc(-c2ccc(C(F)(F)F)cc2)c1 (library stock concentration (final ~1000-fold dilution): 10 mM)	–	–	4.5	1.91	0.926	1.08
CNc1ccc([N+](=O)[O-])cc1-n1cnc(-c2ccc(C(F)(F)F)cc2)c1	1.24	2.01	–	–	–	–
O=C(Cc1ccccc1)Nc1nnc(NC2CCN(c3nnc(NC(=O)Cc4ccccc4)s3)CC2)s1	0.998	1.26	–	–	–	–
O=C(Cc1ccccc1)Nc1nnc(NC2CCN(c3nnc(NC(=O)Cc4ccccc4)s3)CC2)s1 (library stock concentration (final ~1000-fold dilution): 10 mM)	–	–	1.41	0.773	0.514	0.64
COc1ccc(C2CC(=O)c3c(O)cc(O)cc3O2)cc1O (stereo not drawn)	1.28	1.11	–	–	–	–
COc1ccc(C2CC(=O)c3c(O)cc(O)cc3O2)cc1O (stereo not drawn) (library stock concentration (final ~1000-fold dilution): 10 mM)	–	–	1.12	1.2	1.26	1.33
O=C(O)CCN1C(=O)/C(=C2/C(=O)Nc3ccc(Cl)cc32)SC1=S	0.954	1.18	–	–	–	–
O=C(O)CCN1C(=O)/C(=C2/C(=O)Nc3ccc(Cl)cc32)SC1=S (library stock concentration (final ~1000-fold dilution): 10 mM)	–	–	1.86	0.841	1.4	1.57
COc1cc(/C=C/CO)cc(OC)c1OC1OC(CO)C(O)C(O)C1O (stereo not drawn) (library stock concentration (final ~1000-fold dilution): 10 mM)	–	–	1.08	1.01	1.11	1.15
COc1cc2c(OC3OC(CO)C4OC(C)(C)OC4C3O)c3c(c(-c4ccc5c(c4)OCO5)c2cc1OC)C(=O)OC3 (stereo not drawn) (library stock concentration (final ~1000-fold dilution): 10 mM)	–	–	2.9	0.644	1.95	3.92
COc1cc2c(OC3OC(CO)C4OC(C)(C)OC4C3O)c3c(c(-c4ccc5c(c4)OCO5)c2cc1OC)C(=O)OC3 (stereo not drawn)	0.364	2.28	–	–	–	–
COc1cc(-c2oc3cc(O)cc(O)c3c(=O)c2OC2OC(CO)C(O)C(O)C2OC2OC(C)C(O)C(O)C2O)ccc1O (stereo not drawn) (library stock concentration (final ~1000-fold dilution): 10 mM)	–	–	1.2	0.987	1.01	0.949
COc1cc(-c2oc3cc(O)cc(O)c3c(=O)c2OC2OC(CO)C(O)C(O)C2OC2OC(C)C(O)C(O)C2O)ccc1O (stereo not drawn)	0.928	1.05	–	–	–	–
COc1cc(/C=C/CO)cc(OC)c1OC1OC(CO)C(O)C(O)C1O (stereo not drawn)	1.03	1.08	–	–	–	–
CC(NC(CCc1ccccc1)C(=O)O)C(=O)N1CCCC1C(=O)O.O.O (stereo not drawn) (library stock concentration (final ~1000-fold dilution): 10 mM)	–	–	0.977	1.07	1.14	1.09
CC(NC(CCc1ccccc1)C(=O)O)C(=O)N1CCCC1C(=O)O.O.O (stereo not drawn)	0.942	1.12	–	–	–	–
COc1cc(C(N)=O)nc(-c2cccc(C#C[C@]3(O)CCN(C)C3=O)c2)c1	0.839	0.915	–	–	–	–
COc1cc(C(N)=O)nc(-c2cccc(C#C[C@]3(O)CCN(C)C3=O)c2)c1 (library stock concentration (final ~1000-fold dilution): 10 mM)	–	–	1.39	0.529	0.699	0.966
Cc1noc(C)c1-c1ccc(-c2cc(C(N)=O)c(NC(N)=O)s2)c(OC2CCNC2)c1 (stereo not drawn) (library stock concentration (final ~1000-fold dilution): 10 mM)	–	–	0.567 ± 0.07	0.449 ± 0.019	0.275 ± 0.0078	0.392 ± 0.058
Cc1noc(C)c1-c1ccc(-c2cc(C(N)=O)c(NC(N)=O)s2)c(OC2CCNC2)c1 (stereo not drawn)	0.654 ± 0.054	0.683 ± 0.15	–	–	–	–
